The nature of assay [1]: Nuclear factor erythroid 2-related factor 2/antioxidant responsive element (Nrf2/ARE) small molecule agonists: qHTS cell viability counter screen in human keratinocytes (AID 1919968; active = well fitted curve in the direction sought with a large enough effect in the repeat runs; an effect the other way counts as inactive or inconclusive; note: nearly all actives have a fitted effect of over 55% in size; note: potency is the fitted concentration of half-maximal effect). The method, boiled down: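 Parallel cytotoxicity read: KeratinoSens HaCaT cells, compound treatment 23 h, viability by CellTiter-Fluor fluorescence 1 h post-reagent.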
A general note: Quantitative high-throughput screening tests each substance at several concentrations.

The nature of assay [2]: Nuclear factor erythroid 2-related factor 2/antioxidant responsive element (Nrf2/ARE) small molecule agonists: luciferase reporter gene qHTS assay in human keratinocytes (AID 1919969). Note: nearly all actives have a fitted effect of over 35% in size. Note: potency is the fitted concentration of half-maximal effect.
Assay [3] addresses Gonadotropin-releasing hormone receptor (Homo sapiens) (UniProt P30968). Nature of the assay: Human gonadotropin-releasing hormone receptor (GnRHR) small molecule agonists, calcium flux assay in GnRHR-HEK293 cells (AID 1920063). Note: nearly all actives have a fitted effect of over 35% in size. The method, boiled down: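 Calcium flux, agonist mode, human GnRHR stably integrated in HEK293; dye 1 h at 37 C before compound; Ex/Em=480/540 kinetic read, 3 min; 15 concentrations, triplicate.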
(A change in cytosolic calcium serves as a functional read-out for many receptors and channels.)

The target in assay [4] is KiSS-1 receptor (Homo sapiens) (UniProt Q969F8). Nature of the assay: Human kisspeptin (KISS1R) small molecule agonists, calcium flux assay in KISS1R-HEK293 cells (AID 1920064; active = well fitted curve in the direction sought with a large enough effect in the repeat runs; an effect the other way counts as inactive or inconclusive). In outline: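 Triplicate 15-concentration series were applied to dye-loaded human KISS1R HEK293 cells, and agonist-evoked calcium fluorescence was captured for 3 min.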
A short description of assay [5]: p53 small molecule agonists, cell-based qHTS assay with human liver microsomes: qHTS cell viability counter screen (AID 1963579). Note: nearly all actives have a fitted effect of over 45% in size. Note: potency is the fitted concentration of half-maximal effect. In outline: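 In this multiplexed counter screen, the reporter plates were subsequently treated with CellTiter-Glo so that cell viability, reflected by luminescence, could be recorded for p53RE-bla cells dosed 16 h with compounds under microsomal activation (HLM and NADPH).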

A short description of assay [6]: p53 small molecule agonists, cell-based qHTS assay with rat liver microsomes: qHTS cell viability counter screen (AID 1963580). Note: nearly all actives have a fitted effect of over 45% in size. Note: potency is the fitted concentration of half-maximal effect. In outline:
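Cytotoxicity counter screen: intracellular ATP read by CellTiter-Glo luminescence in the p53 reporter wells. HCT-116 p53RE-bla cells were treated for 16 h at 37 C alongside rat liver microsomes and NADPH, each 0.5 mg/mL final.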

Assay [7] can be described thus: p53 small molecule agonists, cell-based qHTS assay: qHTS cell viability counter screen (AID 1963581). Note: nearly all actives have a fitted effect of over 45% in size. The method, boiled down: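 Multiplexed with the reporter read, a CellTiter-Glo step (30 min, room temperature) gauges ATP-based viability of HCT-116 p53RE-bla cells after 16 h compound incubation at 37 C.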
In assay [8] the target is 5-hydroxytryptamine receptor 2A (Homo sapiens) (UniProt P28223). Nature of the assay: 5-hydroxytryptamine receptor 2A (HTR2A) small molecule antagonists, cell-based qHTS assay (AID 1963586). Note: nearly all actives have a fitted effect of over 45% in size. The method, boiled down: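 CHO cells stably expressing human HTR2A were plated for 18 h at 37 C, then loaded with calcium dye for 1 h. Compounds were preincubated 5 min at room temperature before DOI (4 nM solution) was added. Kinetic fluorescence was read for 3 min.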

The target is the same in assay [9]. Nature of the assay: 5-hydroxytryptamine receptor 2A (HTR2A) small molecule agonists, cell-based qHTS assay (AID 1963587). Note: nearly all actives have a fitted effect of over 30% in size. The method, boiled down: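 Kinetic calcium-flux fluorescence (2 min, 1 sec intervals) after compound addition in agonist mode. HTR2A-CHO cells were cultured 18 h, then dye-loaded 1 h at 37 C.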
The target in assay [10] is Muscarinic acetylcholine receptor M1 (Homo sapiens) (UniProt P11229). Nature of the assay: Cholinergic receptor muscarinic 1 (CHRM1) small molecule antagonists, cell-based qHTS assay (AID 1963588). Note: nearly all actives have a fitted effect of over 40% in size. Note: potency is the fitted concentration of half-maximal effect. In outline: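 Compounds were tested at 15 concentrations in three independent runs. Dye-loaded CHRM1-CHO cells were exposed 5 min at room temperature before stimulation by acetylcholine added at 50nM. Intracellular calcium was read kinetically on FDSS for 3 min.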

Assay [11] shares this target. Nature of the assay: Cholinergic receptor muscarinic 1 (CHRM1) small molecule agonists, cell-based qHTS assay (AID 1963589). Note: nearly all actives have a fitted effect of over 35% in size. In outline:
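qHTS, 15-point titration, 3 independent runs: compounds pin-transferred onto dye-loaded CHRM1-CHO cells (human M1), calcium fluorescence followed every second to detect agonism.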

The nature of assay [12]: cAMP Responsive Elements (CRE) small molecule agonists, cell-based qHTS assay (AID 1963590). In outline: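 Quantitative HTS for CRE agonists: HEK 293T CRE-bla cells, overnight plating, 3 h compound incubation at 37 C/5% CO2, then 2 h room-temperature LiveBLAzer B/G FRET substrate loading.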
Assay [13] in a line: cAMP Responsive Elements (CRE) small molecule antagonists, cell-based qHTS assay (AID 1963591; active = well fitted inhibition curve with a large enough effect in the signal ratio in the repeat runs, not every such curve was filed as active; the % refers to the signal ratio). In outline:
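Fluorescence intensity from cleaved LiveBLAzer B/G substrate (2 h, room temperature) quantified CRE-bla activity in HEK 293T cells exposed 3 h to compound with 0.25 uM final NKH477.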

The target in assay [14] is Beta-2 adrenergic receptor (Homo sapiens) (UniProt P07550). Nature of the assay: Adrenergic beta2 receptor (ADRB2) small molecule antagonists, cell-based qHTS assay (AID 1963592). Note: series mostly up to about 92 µM; nearly all actives have a fitted effect of over 50% in size. The method, boiled down: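 Assay format: CHO-ADRB2 cells, 18-20hr seeding at 37C/5% CO2, then compound plus 1nM isoproterenol agonist mix for 0.5hr RT. Homogeneous time-resolved fluorescence cAMP detection after 1hr, expressed as 665/615 nm ratio.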

Assay [15] has the same target. Nature of the assay: Adrenergic beta2 receptor (ADRB2) small molecule agonists, cell-based qHTS assay (AID 1963593).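 Note: CHO cells stably overexpressing human ADRB2.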 In outline: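 CHO cells stably over-expressing ADRB2 were plated overnight at 37C, then dosed with compounds plus a stimulation mix containing 100uM IBMX and 25uM Ro-20-1724 for 0.5hr at room temperature. cAMP was measured by HTRF competition, 1hr.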

For assay [16], the target named is D(2) dopamine receptor (Homo sapiens) (UniProt P14416). Nature of the assay: Dopamine D2 receptor (DRD2) small molecule agonists, cell-based qHTS assay (AID 1963594). Note: nearly all actives have a fitted effect of over 35% in size. The method, boiled down:
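cAMP accumulation in DRD2-HEK293 cells measured by HTRF after 1 h detection; compounds added 10 min before NKH477 (200nM […]) forskolin-analogue stimulation, 30 min at room temperature, with Ro20-1724 present at 0.1 mM final.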

Assay [17] has the same target. Nature of the assay: Dopamine D2 receptor (DRD2) small molecule antagonists, cell-based qHTS assay (AID 1963595; active = well fitted inhibition curve with a large enough effect in the signal ratio in the repeat runs, with a control signal flat; the % refers to the signal ratio). The method, boiled down:
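DRD2-HEK293; 0.1 mM Ro20-1724; cpd 10 min RT; NKH477 200 nM + quinpirole 12 nM, 30 min RT; HTRF cAMP (cAMP-d2/anti-cAMP cryptate), 665/620 nm ratio after 1 h.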

A short description of assay [18]: p53 small molecule agonists, cell-based qHTS assay with rat liver microsomes (AID 1963578). The method, boiled down: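 With rat liver microsomes and NADPH present (0.5 mg/mL final each), p53RE-bla cells are treated with compound for 16 h at 37 C. LiveBLAzer detection mixture is then applied for 2 h at room temperature in the dark.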
Assay [19] can be described thus: G protein-coupled receptor (GPCR) small molecule agonists, calcium flux assay: HEK293 wild type cell line counter screen (AID 1920065). In outline:
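Non-specific calcium responders were flagged by adding DMSO-dissolved compounds to dye-loaded cells and reading 480/540 nm fluorescence each second for 3 min; ATP served as positive control.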

The nature of assay [20]: p53 small molecule agonists, cell-based qHTS assay (AID 1963582; active = well fitted activation curve with a large enough effect in the signal ratio in the repeat runs, not every such curve was filed as active; the % refers to the signal ratio). In outline: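 Beta-lactamase reporter cells (p53RE-bla) treated with compounds for 16 h at 37 C; FRET substrate, 2 h, room temperature; fluorescence intensity.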

Results on 7 molecules are retold here after PubChem BioAssay (Tox21).

Structures are written as SMILES. “And” between values parts separate entries of the source, which are not always exact repeats. Equal entries are not always repeated. Inconclusive results are not listed. Some structures have more than one record in an assay (separate samples or runs), and their calls can disagree. The source made the active and inactive calls. Unless noted, calls come from the whole dose curve.

Gonadotropin-releasing hormone receptor (Homo sapiens), sequence (P30968 whole entry, looked up): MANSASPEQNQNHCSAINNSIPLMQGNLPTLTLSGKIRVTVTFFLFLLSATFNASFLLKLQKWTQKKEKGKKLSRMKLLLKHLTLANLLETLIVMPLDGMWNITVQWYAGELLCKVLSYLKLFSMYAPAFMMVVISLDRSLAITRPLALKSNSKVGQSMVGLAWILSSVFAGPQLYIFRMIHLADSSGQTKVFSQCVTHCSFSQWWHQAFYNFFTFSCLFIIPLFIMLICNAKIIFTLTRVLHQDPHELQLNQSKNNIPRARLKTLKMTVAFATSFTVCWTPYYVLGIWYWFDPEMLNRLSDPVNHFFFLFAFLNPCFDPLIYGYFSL
Beta-2 adrenergic receptor (Homo sapiens), sequence (P07550 whole entry, looked up): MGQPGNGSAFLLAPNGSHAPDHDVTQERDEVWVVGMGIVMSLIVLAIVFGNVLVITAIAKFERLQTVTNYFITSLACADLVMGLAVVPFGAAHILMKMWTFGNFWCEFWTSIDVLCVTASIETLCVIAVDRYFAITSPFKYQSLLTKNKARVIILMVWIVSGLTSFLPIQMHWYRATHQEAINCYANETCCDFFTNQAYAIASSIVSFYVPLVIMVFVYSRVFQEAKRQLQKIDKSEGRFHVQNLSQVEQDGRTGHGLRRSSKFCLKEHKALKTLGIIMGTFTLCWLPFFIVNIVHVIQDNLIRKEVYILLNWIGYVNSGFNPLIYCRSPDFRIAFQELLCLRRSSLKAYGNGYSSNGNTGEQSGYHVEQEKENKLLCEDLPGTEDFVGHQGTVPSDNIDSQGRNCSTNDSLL
Muscarinic acetylcholine receptor M1 (Homo sapiens), sequence (P11229 whole entry, looked up): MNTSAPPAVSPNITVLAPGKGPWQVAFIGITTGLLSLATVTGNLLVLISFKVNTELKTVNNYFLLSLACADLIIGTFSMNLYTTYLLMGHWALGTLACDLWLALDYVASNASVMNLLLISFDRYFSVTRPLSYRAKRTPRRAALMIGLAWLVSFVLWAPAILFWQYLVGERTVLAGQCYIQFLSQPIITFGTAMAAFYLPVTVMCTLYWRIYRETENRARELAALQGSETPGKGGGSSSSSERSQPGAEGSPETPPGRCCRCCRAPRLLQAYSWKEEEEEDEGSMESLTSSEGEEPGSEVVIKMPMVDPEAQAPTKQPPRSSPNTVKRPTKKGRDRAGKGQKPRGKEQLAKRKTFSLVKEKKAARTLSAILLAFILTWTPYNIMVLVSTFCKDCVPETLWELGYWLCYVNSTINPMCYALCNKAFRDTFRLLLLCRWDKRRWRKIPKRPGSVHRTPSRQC
D(2) dopamine receptor (Homo sapiens), sequence (P14416 whole entry, looked up): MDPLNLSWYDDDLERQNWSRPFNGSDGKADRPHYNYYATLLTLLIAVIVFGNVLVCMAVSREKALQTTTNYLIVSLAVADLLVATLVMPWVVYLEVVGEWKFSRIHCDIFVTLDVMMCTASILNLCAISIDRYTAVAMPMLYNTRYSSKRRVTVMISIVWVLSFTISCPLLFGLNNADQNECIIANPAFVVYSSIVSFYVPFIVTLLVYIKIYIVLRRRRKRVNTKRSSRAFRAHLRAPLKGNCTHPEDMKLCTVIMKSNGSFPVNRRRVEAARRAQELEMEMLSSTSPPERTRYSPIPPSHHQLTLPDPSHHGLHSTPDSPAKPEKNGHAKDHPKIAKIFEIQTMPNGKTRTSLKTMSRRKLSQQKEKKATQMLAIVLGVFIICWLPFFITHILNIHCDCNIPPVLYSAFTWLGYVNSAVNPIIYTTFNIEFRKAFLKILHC
5-hydroxytryptamine receptor 2A (Homo sapiens), sequence (P28223 whole entry, looked up): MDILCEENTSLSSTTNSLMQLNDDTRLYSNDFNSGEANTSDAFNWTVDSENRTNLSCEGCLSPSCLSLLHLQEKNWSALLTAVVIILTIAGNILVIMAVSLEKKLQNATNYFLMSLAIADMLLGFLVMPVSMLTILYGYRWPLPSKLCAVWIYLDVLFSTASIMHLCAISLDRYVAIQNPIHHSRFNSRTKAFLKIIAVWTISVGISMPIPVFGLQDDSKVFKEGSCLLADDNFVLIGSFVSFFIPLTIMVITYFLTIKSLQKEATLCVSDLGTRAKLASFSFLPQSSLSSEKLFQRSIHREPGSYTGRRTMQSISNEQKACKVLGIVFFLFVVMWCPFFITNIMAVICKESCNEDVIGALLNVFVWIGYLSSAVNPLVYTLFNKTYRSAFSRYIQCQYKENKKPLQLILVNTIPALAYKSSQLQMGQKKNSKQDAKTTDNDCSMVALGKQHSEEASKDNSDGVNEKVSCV
KiSS-1 receptor (Homo sapiens), sequence (Q969F8 whole entry, looked up): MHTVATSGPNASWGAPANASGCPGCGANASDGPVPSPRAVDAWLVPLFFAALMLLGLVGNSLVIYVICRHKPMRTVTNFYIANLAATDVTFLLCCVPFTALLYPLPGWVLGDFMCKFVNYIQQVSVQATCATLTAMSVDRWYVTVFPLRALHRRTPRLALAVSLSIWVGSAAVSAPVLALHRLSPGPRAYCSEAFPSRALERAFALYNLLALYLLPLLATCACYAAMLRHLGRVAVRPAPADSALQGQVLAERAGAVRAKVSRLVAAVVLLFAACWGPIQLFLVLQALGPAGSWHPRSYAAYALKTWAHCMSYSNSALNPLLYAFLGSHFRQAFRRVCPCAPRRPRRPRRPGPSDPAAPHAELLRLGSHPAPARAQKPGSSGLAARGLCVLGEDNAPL

Turning to `CC1CC(=O)O1` (stereo not given), the Potency entry in assay [1], in assay [2], in assay [3], in assay [4], in assay [5] and in assay [6] was “inactive” throughout. For the same molecule, the Potency entry in assay [7], in assay [8], in assay [9], in assay [10], in assay [11] and in assay [12] was “inactive” each time. Further, the Potency result in [13], in [14], in [15], in [16] and in assay [17] was “inactive” each time.

Consider `CCC(Br)(CC)C(=O)NC(N)=O`, for which the Potency result in assay [1], in assay [2], in [3], in assay [4], in [18] and in assay [5] was “inactive” throughout. Further, the Potency entry in [6], in assay [7], in assay [8], in [9], in [10] and in assay [11] was “inactive” each time. Also, the Potency entry in assay [12], in [13], in assay [14], in [15], in assay [16] and in [17] was “inactive” throughout.

As to `CC[n+]1c(-c2ccccc2)c2cc(N)ccc2c2ccc(N)cc21`, the Potency in assay [1] is 48.3 µM (active) and 7.5 µM (active); in assay [2], “inactive and 10.6 µM (active)”; in assay [10], 8.36 µM (active) and 9.18 µM (active). For the same molecule, the Potency entry in assay [3], in assay [4], in assay [18], in assay [5], in assay [7] and in [8] was “inactive” throughout. Moreover, the Potency result in assay [9], in assay [11] and in assay [12] was “inactive” each time.

Take `CN(C)P(=O)(N(C)C)N(C)C`: the Potency entry in assay [1], in [2], in assay [3], in [19], in [18] and in [5] was “inactive” throughout. Further, the Potency entry in [6], in assay [7], in assay [20], in assay [8], in assay [9] and in assay [10] was “inactive” in each case. Moreover, the Potency result in [11], in assay [12], in [13], in assay [14], in assay [15] and in [16] was “inactive” in each case. Besides, the Potency entry in assay [17] is “inactive”.

On to `N#CCBr`, for which the Potency result in assay [1], in assay [2], in [3], in [4], in [18] and in assay [5] was “inactive” throughout. Further, the Potency entry in assay [7], in assay [20], in assay [8], in [9], in assay [10] and in assay [11] was “inactive” throughout. Besides, the Potency entry in assay [13], in [14], in assay [15], in [16] and in assay [17] was “inactive” each time.

In the case of `O=C1C(Cl)=C(Cl)C(=O)C(Cl)=C1Cl`, the Potency in assay [1] was 27.2 µM (active) and 27.3 µM (active); in assay [2], 4.84 µM (active) and 9.69 µM (active); in assay [5], 40.8 µM (active); in [6], “inactive and 40.8 µM (active)”. Also, the Potency entry in [3], in assay [4], in assay [7], in [8], in [9] and in assay [12] was “inactive” in each case.

Consider `Cc1nn(-c2cc(NS(C)(=O)=O)c(Cl)cc2Cl)c(=O)n1C(F)F`, for which the Potency result in [1], in assay [2], in assay [3], in assay [4], in assay [5] and in assay [6] was “inactive” throughout. Moreover, the Potency entry in assay [7], in assay [20], in [8], in assay [9], in assay [10] and in assay [11] was “inactive” each time. In addition, the Potency entry in assay [12], in assay [14], in assay [15], in assay [16] and in [17] was “inactive” in each case.
